Data published in PubChem BioAssay (Tox21).
Where “and” joins values, the source holds several entries; their conditions need not be identical. Identical values can stand only once. Results filed as inconclusive are left out. Where a structure was tested more than once in an assay, its records may differ in their call. Calls of active or inactive are those of the source. Unless noted, calls follow the shape of the dose curve; as a rule, active = well fitted curve in the direction sought with a large enough effect in the repeat runs; inconclusive = weak or mixed curves; inactive = no such curve, though single readings can be large; an effect the other way counts as inactive or inconclusive.

Tests used:
[1] = qHTS assay to identify small molecule that activate the aryl hydrocarbon receptor (AhR) signaling pathway - cell viability counter screen (AID 743086); also: nearly all actives have a fitted effect of over 45% in size; also: potency is read from the fitted curve at half-maximal effect
In short: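 Cytotoxicity counter screen: CellTiter-Fluor signal (30 min, 37 C) in 4000 HepG2 cells/well carrying the DRE-luciferase reporter, following 24 h compound exposure at 37 C.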

[2] = molecular target: Peroxisome proliferator-activated receptor gamma (Homo sapiens) (UniProt P37231); test: qHTS assay to identify small molecule antagonists of the peroxisome proliferator-activated receptor gamma (PPARg) signaling pathway (AID 743191; calls by dose curve; also: nearly all actives have a fitted effect of over 30% in size; also: potency is read from the fitted curve at half-maximal effect)
In short: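 Beta-lactamase reporter under UAS control in HEK293H PPARg-bla cells; compound treatment 17 h at 37C. Read-out: fluorescence intensity after 1 h room-temperature incubation with LiveBLAzer B/G FRET substrate.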

[3] = qHTS assay to identify small molecule antagonists of the peroxisome proliferator-activated receptor gamma (PPARg) signaling pathway - cell viability counter screen (AID 743194); settings: Potency: co-treated with 50 nM rosiglitazone unless noted; also: nearly all actives have a fitted effect of over 55% in size; also: potency is read from the fitted curve at half-maximal effect
In short: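 Viability was measured as CellTiter-Glo luminescence in GeneBLAzer PPARg UAS-bla HEK293H cells. These cells had been exposed 17 h at 37 C to compounds together with rosiglitazone at 50 nM final, with the beta-lactamase readout taken in the same wells.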

[4] = qHTS assay for small molecule agonists of the antioxidant response element (ARE) signaling pathway - cell viability counter screen (AID 743203; calls by dose curve; also: nearly all actives have a fitted effect of over 55% in size; also: potency is read from the fitted curve at half-maximal effect)
In short: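 Luminescence read-out (CellTiter-Glo, 30 min at room temperature) measured cell viability in the same wells as the ARE beta-lactamase reporter. HepG2 ARE-bla cells were treated with compounds for 16 hrs at 37C/5% CO2.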

[5] = qHTS assay to identify small molecule agonists of the peroxisome proliferator-activated receptor delta (PPARd) signaling pathway - cell viability counter screen (AID 743211); also: nearly all actives have a fitted effect of over 55% in size; also: potency is read from the fitted curve at half-maximal effect
In short: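 Viability was measured as CellTiter-Glo luminescence (30 min, room temperature) in the same wells as the beta-lactamase readout. GeneBLAzer PPARd UAS-bla HEK293H cells received compound after 5 h plating and were incubated 17 h at 37 C.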

[6] = qHTS assay for small molecule activators of the heat shock response signaling pathway - cell viability counter screen (AID 743209); also: nearly all actives have a fitted effect of over 50% in size; also: potency is read from the fitted curve at half-maximal effect
In short: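 HSE-bla HeLa; 1500 cells/well; overnight 37 C, 5% CO2; compound 5 h 37 C; LiveBLAzer B/G substrate 2.5 h RT; CellTiter-Glo 30 min RT; luminescence.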

[7] = molecular target: Peroxisome proliferator-activated receptor gamma (Homo sapiens) (UniProt P37231); test: qHTS assay to identify small molecule agonists of the peroxisome proliferator-activated receptor gamma (PPARg) signaling pathway (AID 743094; active = well fitted activation curve with a large enough effect in the signal ratio in the repeat runs, not every such curve was filed as active; the % refers to the signal ratio; also: potency is read from the fitted curve at half-maximal effect)
In short: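 HEK293H PPARg-bla cells, 5 h settle at 37C/5% CO2; compound (DMSO) 17 h, 37C; B/G FRET substrate 1 h RT; fluorescence intensity read-out. qHTS format.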

[8] = qHTS assay for small molecule activators of the heat shock response signaling pathway (AID 743210; active = well fitted activation curve with a large enough effect in the signal ratio in the repeat runs, with a control signal flat, not every such curve was filed as active; the % refers to the signal ratio;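 also: HeLa cells with beta-lactamase reporter driven by heat shock elements; series mostly up to about 63 µM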)
In short: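 Fluorescence from a cleaved B/G FRET substrate (2.5 h, room temp) reports HSE-driven beta-lactamase in HeLa cells treated 5 h at 37 C with DMSO-dissolved compounds.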

[9] = qHTS assay for small molecule agonists of the antioxidant response element (ARE) signaling pathway (AID 743202; active = well fitted activation curve with a large enough effect in the signal ratio in the repeat runs, not every such curve was filed as active; the % refers to the signal ratio; also: potency is read from the fitted curve at half-maximal effect)
In short: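 Beta-lactamase reporter activity, read as fluorescence intensity, reflects ARE/Nrf2 pathway induction in HepG2 cells after 16 h compound exposure at 37 C; substrate loading was 2 h at room temperature.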

[10] = molecular target: Aryl hydrocarbon receptor (Homo sapiens) (UniProt P35869); test: qHTS assay to identify small molecule that activate the aryl hydrocarbon receptor (AhR) signaling pathway (AID 743085);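 also: HG2L7.5c1 human HepG2 liver cells with stably integrated DRE-driven firefly reporter; series mostly up to about 70 µM; nearly all actives have a fitted effect of over 15% in size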
In short: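 Luminescence (ONE-Glo) from a dioxin-responsive-element luciferase reporter in HG2L7.5c1 HepG2 cells after 24 hr compound exposure at 37C; viability measured by CellTiter-Fluor fluorescence beforehand.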

Measured: Potency

Sequence of Peroxisome proliferator-activated receptor gamma (Homo sapiens) (P37231 whole entry, looked up): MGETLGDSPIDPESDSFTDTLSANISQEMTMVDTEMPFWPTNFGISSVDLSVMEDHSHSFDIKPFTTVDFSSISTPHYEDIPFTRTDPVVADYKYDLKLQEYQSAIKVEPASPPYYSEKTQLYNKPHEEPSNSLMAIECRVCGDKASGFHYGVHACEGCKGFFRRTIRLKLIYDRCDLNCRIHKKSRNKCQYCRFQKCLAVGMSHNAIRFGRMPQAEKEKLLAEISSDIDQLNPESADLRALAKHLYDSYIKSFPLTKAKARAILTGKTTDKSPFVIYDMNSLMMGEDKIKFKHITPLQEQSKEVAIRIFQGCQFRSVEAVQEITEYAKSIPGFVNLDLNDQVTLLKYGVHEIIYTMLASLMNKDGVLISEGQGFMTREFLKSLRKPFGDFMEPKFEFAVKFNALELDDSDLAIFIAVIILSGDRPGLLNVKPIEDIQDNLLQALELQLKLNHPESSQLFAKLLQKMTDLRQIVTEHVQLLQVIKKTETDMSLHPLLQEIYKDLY
Sequence of Aryl hydrocarbon receptor (Homo sapiens) (P35869 whole entry, looked up): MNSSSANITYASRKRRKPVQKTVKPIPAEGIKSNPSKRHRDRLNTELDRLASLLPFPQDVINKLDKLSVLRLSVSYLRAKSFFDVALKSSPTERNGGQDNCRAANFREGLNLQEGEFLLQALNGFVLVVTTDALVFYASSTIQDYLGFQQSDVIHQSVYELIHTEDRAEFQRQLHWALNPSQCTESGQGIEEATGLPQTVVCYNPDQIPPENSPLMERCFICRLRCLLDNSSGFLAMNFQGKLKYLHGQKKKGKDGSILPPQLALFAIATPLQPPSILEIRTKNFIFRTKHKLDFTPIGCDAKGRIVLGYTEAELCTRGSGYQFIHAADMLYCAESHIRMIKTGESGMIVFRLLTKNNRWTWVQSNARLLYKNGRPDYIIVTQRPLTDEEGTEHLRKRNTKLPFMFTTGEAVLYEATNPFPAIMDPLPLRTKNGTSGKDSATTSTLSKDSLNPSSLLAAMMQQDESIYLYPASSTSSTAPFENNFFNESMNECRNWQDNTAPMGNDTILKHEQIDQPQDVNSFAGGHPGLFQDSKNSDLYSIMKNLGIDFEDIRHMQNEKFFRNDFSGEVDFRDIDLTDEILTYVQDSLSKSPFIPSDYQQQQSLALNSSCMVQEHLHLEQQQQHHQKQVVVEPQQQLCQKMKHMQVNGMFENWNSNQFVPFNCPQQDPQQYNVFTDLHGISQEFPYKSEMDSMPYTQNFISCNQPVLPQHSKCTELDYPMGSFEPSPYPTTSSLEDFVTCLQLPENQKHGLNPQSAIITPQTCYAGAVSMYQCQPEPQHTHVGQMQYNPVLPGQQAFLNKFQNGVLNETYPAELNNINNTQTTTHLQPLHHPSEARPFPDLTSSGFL

CCCN(CCC)c1c([N+](=O)[O-])cc(S(N)(=O)=O)cc1[N+](=O)[O-]
active: [1] 44.4 µM | [2] 37 µM | [3] 58.6 µM | [4] 29.1 µM | [5] 20.8 µM

CCOC(=O)C1(c2ccccc2)CCN(CCC(C#N)(c2ccccc2)c2ccccc2)CC1
inactive and 59.6 µM (active): [1]
inactive: [3] | [4] | [6]

COP(=O)(OC)SCn1c(=O)oc2cc(Cl)cnc21
active: [4] 48.6 µM
inactive: [1] | [7] | [3] | [8] | [5]

CCOc1cc(C(C)(C)C)ccc1C1COC(c2c(F)cccc2F)=N1 (stereo unspecified)
inactive: [1] | [7] | [6]
active: [3] 11.8 µM | [5] 29.7 µM

BrC(Br)Br
inactive: [1] | [7] | [3] | [6] | [8] | [5]

CC1(C)[C@H](C(=O)O[C@H](C#N)c2cccc(Oc3ccccc3)c2)[C@@H]1/C=C(\Cl)C(F)(F)F
inactive: [1] | [2] | [3] | [4] | [6]

Nc1ccccc1C(=O)Oc1ccc2ccccc2c1
inactive: [1] | [7] | [3] | [4] | [5]

Oc1c(Br)c(Br)c(Br)c(Br)c1Br
inactive: [1] | [6]
active: [3] 49.3 µM | [4] 24.5 µM

CC(C)Oc1cccc(NC(=O)c2ccccc2C(F)(F)F)c1
inactive: [1] | [7] | [8]

Fc1ccc(Oc2ccnc3cc(Cl)cc(Cl)c23)cc1
active: [7] 43.6 µM
inactive: [1] | [2]

ClC(Cl)=C(c1ccc(Cl)cc1)c1ccc(Cl)cc1
active: [6] 50.2 µM and 17.4 µM | [5] 24.5 µM
inactive: [1] | [7] | [3]

CC(c1ccc(O)cc1)c1ccc(O)cc1
active: [2] 36.5 µM
not listed: [9] | [10]
inactive: all other assays above

CC(=O)C(Cl)(Cl)Cl
inactive: [7] | [6]
active: [1] 23.5 µM

CC(=O)Nc1ccc2c(c1)Cc1ccccc1-2
not listed: [9] | [10]
inactive: all other assays above

O=c1[nH]c2ccccc2n1C1CCN(CCCC(c2ccc(F)cc2)c2ccc(F)cc2)CC1
active: [2] 34.7 µM | [3] 24.5 µM [setting not given] | [4] 24.3 µM and 33.5 µM | [6] 24.5 µM and 13.3 µM | [5] 24.5 µM and 29.8 µM
inactive: [1] | [7]

Nc1ccc(Cc2ccc(N)c(Cl)c2)cc1Cl
inactive: [1] | [7]

[Cl][Sb]([Cl])[Cl]
inactive: [1] | [7] | [4] | [6]
active: [9] 5.45 µM

CCOC(=O)OC1=C(c2cc(C)ccc2C)C(=O)NC12CCC(OC)CC2 (stereo unspecified)
inactive: [1] | [7] | [9] | [6] | [8] | [5]

O=C(NC(=O)c1c(F)cccc1F)Nc1cc(Cl)c(OC(F)(F)C(F)F)c(Cl)c1
not listed: [7] | [9] | [10]
inactive: all other assays above

CC(=O)/C=C/c1ccc2c(c1)OCO2
active: [2] 12.4 µM
inactive: [1] | [7] | [3] | [4]

OC(c1ccc(Cl)cc1)(c1ccc(Cl)cc1)C(Cl)(Cl)Cl
inactive: [1]
active: [3] 15.5 µM | [4] 43.3 µM

Cc1ccc(OP(=O)(Oc2ccccc2)Oc2ccccc2)cc1
inactive: [1] | [7] | [3] | [6] | [8] | [5]

O=C(O)COc1nc(Cl)c(Cl)cc1Cl
inactive: [10] | [6] | [8] | [5]

CC(C)C1CCC(Cc2ccc(Cl)cc2)C1(O)Cn1cncn1 (stereo unspecified)
inactive: [10] | [6]
active: [5] 54.4 µM

c1ccc(Nc2ccc3ccccc3c2)cc1
inactive and 54.9 µM (active): [6]
not listed: [2] | [9] | [10]
inactive: all other assays above

CNC(C)Cc1ccc2c(c1)OCO2 (stereo unspecified)
inactive: [1] | [7] | [2] | [3] | [4]

BrC(Br)C(Br)(Br)Br
active: [4] 54.8 µM | [5] 49.3 µM
inactive: [1] | [7] | [6]

FC(F)(F)c1cccc(C2=CCN(CCc3ccc4ccccc4c3)CC2)c1
not listed: [2] | [9] | [10]
inactive: all other assays above

c1ccc2c(c1)[nH]c1cnccc12
inactive: [1] | [7] | [2] | [3] | [6] | [5]

Oc1ccc(C(=C(Cl)Cl)c2ccc(O)cc2)cc1
inactive: [1] | [6]
active: [2] 17.3 µM | [9] 24.3 µM

O=S(=O)(c1ccc(Cl)cc1)c1ccc(Cl)cc1
inactive: [1] | [7] | [4] | [6]

O=c1ssc(Cl)c1Cl
inactive: [1]
active: [3] 38.9 µM | [4] 24.3 µM | [6] 49 µM | [5] 49 µM
